# Test results taken from ChEMBL document CHEMBL4513141, “CO-ADD screening of NIH (USA) - Clinical Collection” (2021).
# Entries with a potency or affinity are not part of this list.
# Assays:
# Klebsiella pneumoniae = settings: Concentration 20 uM; ASSAY_TEST Inhibition of Bacterial Growth; detection method Absorption (OD600); MEDIA CAMHB; plate type 384well; NBS; CORNING #3640; time 18 hr
# Candida albicans = settings: 20 µM
# Cryptococcus neoformans = settings: Concentration 20 uM; ASSAY_TEST Inhibition of Fungal Growth; detection method Resazurin; Absorption (OD600-OD570); plate type 384well; NBS; CORNING #3640
smiles,measurement,setting,value
COc1ccc(CCN)cc1OC,Inhibition,Klebsiella pneumoniae,8.69%
same,Inhibition,Candida albicans,2.72%
same,Inhibition,Cryptococcus neoformans,-1.54%
CN1CC[C@@]23CCCC[C@@H]2[C@@H]1Cc1ccc(O)cc13.O=C(O)C(O)C(O)C(=O)O,Inhibition,Klebsiella pneumoniae,17.43%
same,Inhibition,Candida albicans,2.27%
same,Inhibition,Cryptococcus neoformans,-5.99%
CNS(=O)(=O)Cc1ccc2[nH]cc(CCN(C)C)c2c1.O=C(O)CCC(=O)O [SUMATRIPTAN SUCCINATE],Inhibition,Klebsiella pneumoniae,9.24%
same,Inhibition,Candida albicans,4.97%
same,Inhibition,Cryptococcus neoformans,-9.65%
Br.COc1ccc2c(c1)[C@]13CCCC[C@@H]1[C@H](C2)N(C)CC3.O [DEXTROMETHORPHAN HYDROBROMIDE],Inhibition,Klebsiella pneumoniae,8.1%
same,Inhibition,Candida albicans,2.88%
same,Inhibition,Cryptococcus neoformans,-7.7%
CNC1=Nc2ccc(Cl)cc2C(c2ccccc2)=[N+]([O-])C1 [CHLORDIAZEPOXIDE],Inhibition,Klebsiella pneumoniae,19.46%
same,Inhibition,Candida albicans,2.53%
same,Inhibition,Cryptococcus neoformans,-9.21%
NC(=O)OCCCc1ccccc1 [PHENPROBAMATE],Inhibition,Klebsiella pneumoniae,12.49%
same,Inhibition,Candida albicans,3.16%
same,Inhibition,Cryptococcus neoformans,-1.72%
CNC(=O)Oc1ccc2c(c1)[C@]1(C)CCN(C)C1N2C.CNC(=O)Oc1ccc2c(c1)[C@]1(C)CCN(C)C1N2C.O=S(=O)(O)O (stereo not given in full),Inhibition,Klebsiella pneumoniae,13.28%
same,Inhibition,Candida albicans,2.24%
same,Inhibition,Cryptococcus neoformans,-6.96%
COC(=O)N1CCN(C(=O)Cc2ccc(Cl)c(Cl)c2)C(CN2CCCC2)C1.O=C(O)/C=C/C(=O)O (stereo not given),Inhibition,Klebsiella pneumoniae,6.19%
same,Inhibition,Candida albicans,2.42%
same,Inhibition,Cryptococcus neoformans,-1.96%
CN1CCC[C@H]1c1cccnc1 [NICOTINE],Inhibition,Klebsiella pneumoniae,-4.81%
same,Inhibition,Candida albicans,1.61%
same,Inhibition,Cryptococcus neoformans,-2.7%
O=C1CN=C(c2ccccc2)c2cc([N+](=O)[O-])ccc2N1 [NITRAZEPAM],Inhibition,Klebsiella pneumoniae,13.18%
same,Inhibition,Candida albicans,3.29%
same,Inhibition,Cryptococcus neoformans,1.38%
